± gives the standard deviation. The full ranking holds about 5,500 sequences; the median of “pre-steady-state target cleavage rate” is about 0.1, and the highest 2% start at about 0.64. For the sample, the highest values were picked, then their nearest neighbours and some sequences at random.
The sequences below were run on MIWI (PIWIL1) piRISC loaded with piRNA #2 (30 nt) (assay: pre-steady-state target cleavage rate (min^-1); MIWI and MILI are mouse PIWI proteins and EfPiwi is from a freshwater sponge; tags in brackets are library labels; higher = faster piRNA-guided slicing of the target). Conditions: guide: piRNA #2 5'p-UUAGGUAACCCAGUAGAUCCAGAGGAAUUC; auxiliary factor: 500 nM mouse GTSF1.
Procedure: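 Cleave-'n-Seq: a library of target RNAs (target site embedded in constant flanks, ACAGCATTCCGCGTTAGTGATATCCG... 5' flank; DNA-blocked outside the site) at 0.1 nM was incubated with 1 nM active mouse MILI or MIWI piRISC (synthetic 5'-monophosphorylated piRNA guide) with or without 500 nM mouse GTSF1 at 33 °C for 1 min to 16 h. Uncleaved targets were sequenced and normalised to non-target controls, and the pooled three trials were fitted to a burst-and-steady-state model to give the pre-steady-state cleavage rate (min^-1; k3 is constrained to at most 1e-4). Sequence is the target site only; target names encode pairing extent (gX:gY) and contiguous / 1-mismatch / 2-mismatch / bulge geometry. Fits with R² ≤ 0 are excluded.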
With CUUAUCCUCUGGAUCUACUGGGUUACAUAA the “pre-steady-state target cleavage rate” value was 0.742 ± 0.048. CUUAAGGUCUGGAUCAACUGGGUUACGUAA was tested, and the “pre-steady-state target cleavage rate” value was 0.293 ± 0.039. With CUAUUCCUCUUGAUCUACUGGGUUACCUAA the “pre-steady-state target cleavage rate” value was 0.767 ± 0.04. With CUUAACCUCUGGAUCUUCAGGGUUACCUAA the “pre-steady-state target cleavage rate” value was 0.112 ± 0.014. In the case of CUUAUCCUCUCGAUCUACUGGGUUACCUAA, the “pre-steady-state target cleavage rate” value is reported as 0.561 ± 0.04. With CAAUUCCUCUCGAUGUACUGGGUUACCUAA the “pre-steady-state target cleavage rate” value was 0.672 ± 0.056. With CAAAAGCUCUGGAUCUACUGGGUUACCUAA the “pre-steady-state target cleavage rate” value was 0.105 ± 0.025. With GAAUUCCACUCGAUCUACUGGGUUACCUAA the “pre-steady-state target cleavage rate” value was 0.564 ± 0.056. In the case of CUAAUCCUCUGGUUCUACUGGGUUACCUAA, the “pre-steady-state target cleavage rate” value is reported as 0.755 ± 0.048. In the case of GAAUUCCUCAGGAUCUACUGGGUUACGUAA, the “pre-steady-state target cleavage rate” value is reported as 0.738 ± 0.062. For CUUAACCUCUGGAUCUACUGUGUUACCUAA, the “pre-steady-state target cleavage rate” value was 0.597 ± 0.045. With CUUAAGGAGACCUUCUACUGGGUUACGUAA the “pre-steady-state target cleavage rate” value was 0.00451 ± 0.0027. With CAAUUCCUCUGGAACUACUCGGUUACCUAA the “pre-steady-state target cleavage rate” value was 0.157 ± 0.022. With CUUUACCUCUGGUUCUACUGGGUUACCUAA the “pre-steady-state target cleavage rate” value was 0.514 ± 0.043. For CUUUUCCUCUGGAUCAACUGGGUUUCCUAA, the “pre-steady-state target cleavage rate” value was 0.165 ± 0.034. For CUUAACCACUGGAUCUACUCGGUUACCUAA, the “pre-steady-state target cleavage rate” value was 0.0483 ± 0.01. GAAUUCCUCUAGAUCUACUGGGUUACCUAA was tested, and the “pre-steady-state target cleavage rate” value was 0.731 ± 0.05. With GAAUUCCACUGGAUCUACUGGGUUAGCUAA the “pre-steady-state target cleavage rate” value was 0.668 ± 0.12. GAAUUCCUCUGCAUCUACUGGGUUACCUAA was tested, and the “pre-steady-state target cleavage rate” value was 0.421 ± 0.051. In the case of CAAUACCUCUGGAUCUACUGGGUUACGUAA, the “pre-steady-state target cleavage rate” value is reported as 0.567 ± 0.059. With GAUUUCCUCUCGAUCUACUGGGUUACCUAA the “pre-steady-state target cleavage rate” value was 0.66 ± 0.067. With CUAUUCCUCUGCAUCUACUGCGUUACCUAA the “pre-steady-state target cleavage rate” value was 0.654 ± 0.047. CAAUACCUCUCGAUCUACUGGGUUACCUAA was tested, and the “pre-steady-state target cleavage rate” value was 0.625 ± 0.056. CUAUUCCUCCUGGAUCUACUGGGUUACCUAA was tested, and the “pre-steady-state target cleavage rate” value was 0.613 ± 0.06. In the case of CUUAUCCUCUGGAUACUACUGGGUUACCUAA, the “pre-steady-state target cleavage rate” value is reported as 0.419 ± 0.059. With CUUUUCCUCUCGAUCUACUGGGUUACCUUA the “pre-steady-state target cleavage rate” value was 0.539 ± 0.05. With CUUUUCCUCUCGAUCAACUGGGUUACCUAA the “pre-steady-state target cleavage rate” value was 0.553 ± 0.039. For CUUAAGGACUGGAUCUACUGGGUUAACUAA, the “pre-steady-state target cleavage rate” value was 0.116 ± 0.042. With CUUAUCCUCUGGAUCUACUGGUUACCUAA the “pre-steady-state target cleavage rate” value was 0.0947 ± 0.024. For CUUAAGGAGAGGAUCUACUGGGUUACCUCA, the “pre-steady-state target cleavage rate” value was 0.012 ± 0.0055. In the case of CUUUUCCUCUGGACCUACUGGGUUACCUAA, the “pre-steady-state target cleavage rate” value is reported as 0.157 ± 0.02. CAAUUCCUCUGGAUCUACUGGGUUAACUAA was tested, and the “pre-steady-state target cleavage rate” value was 0.386 ± 0.098. With CAAUUCCUCUGGAUCUACUGGAGUUACCUAA the “pre-steady-state target cleavage rate” value was 0.00382 ± 0.0035. With CUUAAGGUCUGGAACUACUGGCUUACCUAA the “pre-steady-state target cleavage rate” value was 0.027 ± 0.022. CUAUACCUCUGCAUCUACUGGGUUACCUAA was tested, and the “pre-steady-state target cleavage rate” value was 0.439 ± 0.042. CAAUUCCUCUGGAUCUACUCGGUUUCCUAA was tested, and the “pre-steady-state target cleavage rate” value was 0.0763 ± 0.028. With GAAUUCCUCUUGGAUCUACUGGGUUACCUAA the “pre-steady-state target cleavage rate” value was 0.402 ± 0.042. In the case of CUAUACCUCUGGAUCUACUGGGUUACCUAA, the “pre-steady-state target cleavage rate” value is reported as 0.544 ± 0.084. With CAAUUCCUCUUGGAUCUACUGGGUUACCUAA the “pre-steady-state target cleavage rate” value was 0.358 ± 0.046. In the case of CUUAAGGUGACGAUCUACUGGGUUACCUAA, the “pre-steady-state target cleavage rate” value is reported as 0.0052 ± 0.0036. With CUAUUCCUCUGGAUCUACUGGGUUAACUAA the “pre-steady-state target cleavage rate” value was 0.349 ± 0.071. For CUAUUCCACUGGAUCUACUGGGUUUCCUAA, the “pre-steady-state target cleavage rate” value was 0.448 ± 0.066. CAAUUCCUCUGGAUGUACUGGGUUACCUAA was tested, and the “pre-steady-state target cleavage rate” value was 0.578 ± 0.054. In the case of CUUAUCCAUCUGGAUCUACUGGGUUACCUAA, the “pre-steady-state target cleavage rate” value is reported as 0.508 ± 0.051. CAAUUGCUCUGGAUCUACUGGGUUACCAAA was tested, and the “pre-steady-state target cleavage rate” value was 0.429 ± 0.071. CAAUUCCUCUGGUUCUACUGGGUUUCCUAA was tested, and the “pre-steady-state target cleavage rate” value was 0.951 ± 0.36. With GAAUUCCACUGGAUCUACUCGGUUACCUAA the “pre-steady-state target cleavage rate” value was 0.193 ± 0.022. For GAAUACCUCUGGAUCUACUGGGUUACGUAA, the “pre-steady-state target cleavage rate” value was 0.609 ± 0.038. CUAUUCCUCUCGAUCAACUGGGUUACCUAA was tested, and the “pre-steady-state target cleavage rate” value was 0.637 ± 0.047. With CUUUUCCUCUGGAUCUACUGGUGUUACCUAA the “pre-steady-state target cleavage rate” value was 0.00402 ± 0.0035. In the case of CUAUUCCUGUGGAUCUACUGGGUUACGUAA, the “pre-steady-state target cleavage rate” value is reported as 0.47 ± 0.052. In the case of CUUAAGGUCUGGAUCUACUGGGUUUGCUAA, the “pre-steady-state target cleavage rate” value is reported as 0.0859 ± 0.018. GAAUUCCUCUCGAUCUACUGGGUUACCUUA was tested, and the “pre-steady-state target cleavage rate” value was 0.629 ± 0.069. With CUUAACCUCUGGAUCUACUGGGUUACACUAA the “pre-steady-state target cleavage rate” value was 0.344 ± 0.042. CUUAUCCUCUCGAUCUACUGGGUUACCAAA was tested, and the “pre-steady-state target cleavage rate” value was 0.542 ± 0.041. For GAAUUCCUCUCGAUCUACUGGGUUACCUAA, the “pre-steady-state target cleavage rate” value was 0.642 ± 0.068. With CUUAACCACUGGAACUACUGGGUUACCUAA the “pre-steady-state target cleavage rate” value was 0.292 ± 0.025. CUAUACCUCAGGAUCUACUGGGUUACCUAA was tested, and the “pre-steady-state target cleavage rate” value was 0.465 ± 0.051. CUUUUCCUCUCGAUCUACUGGCUUACCUAA was tested, and the “pre-steady-state target cleavage rate” value was 0.201 ± 0.016. For CUUUUCCUCUGGAUCUACUGGGUUACCAAA, the “pre-steady-state target cleavage rate” value was 0.477 ± 0.052. In the case of GAAUUCCUCUGGAUCUUCUGGGUUACCUAA, the “pre-steady-state target cleavage rate” value is reported as 0.274 ± 0.047. With CUUUUCCUCUGGCAUCUACUGGGUUACCUAA the “pre-steady-state target cleavage rate” value was 0.331 ± 0.089. In the case of CUUAACCUCUGGAUCUUCUGGGUUUCCUAA, the “pre-steady-state target cleavage rate” value is reported as 0.042 ± 0.0092. With CUAUUCCUCUCCAUCUACUGGGUUACCUAA the “pre-steady-state target cleavage rate” value was 0.647 ± 0.051. For CAAUUCGUCUGGAUCUACUGCGUUACCUAA, the “pre-steady-state target cleavage rate” value was 0.376 ± 0.044. For CUAUUCCUCUGCAUCUUCUGGGUUACCUAA, the “pre-steady-state target cleavage rate” value was 0.316 ± 0.028. For CUUUUCCUCUCCAUCUACUGGGUUACCUAA, the “pre-steady-state target cleavage rate” value was 0.554 ± 0.044. With CUUAAGGUCUGGAUGUACUGGCUUACCUAA the “pre-steady-state target cleavage rate” value was 0.0442 ± 0.028. CUUAUCCUCUGGAUCUAGUGGGAUACCUAA was tested, and the “pre-steady-state target cleavage rate” value was 0.0912 ± 0.02. For CUUUUCCUCUGGAUCUAGAGGGUUACCUAA, the “pre-steady-state target cleavage rate” value was 0.022 ± 0.0052. With CAAUUCCUCUCGUUCUACUGGGUUACCUAA the “pre-steady-state target cleavage rate” value was 0.82 ± 0.071. For GAAUUCCUCUGCUUCUACUGGGUUACCUAA, the “pre-steady-state target cleavage rate” value was 0.48 ± 0.04. With CUAUUCCUCCGGAUCUACUGGGUUACCUAA the “pre-steady-state target cleavage rate” value was 0.697 ± 0.12. With CUUUUCCUCUGGAACUAGUGGGUUACCUAA the “pre-steady-state target cleavage rate” value was 0.204 ± 0.025. In the case of CUUAUCCUCUGGAUCUUCUGGGUAACCUAA, the “pre-steady-state target cleavage rate” value is reported as 0.0522 ± 0.013. CUAUUCCUCUGGAUUCUACUGGGUUACCUAA was tested, and the “pre-steady-state target cleavage rate” value was 0.346 ± 0.047. In the case of GAAUUCCUGUGGAUCUACUGCGUUACCUAA, the “pre-steady-state target cleavage rate” value is reported as 0.362 ± 0.053. With CAAUUCCUCUGGAUCUACUGUGUUACCUAA the “pre-steady-state target cleavage rate” value was 0.751 ± 0.075. For CAAUUCCUCUGGAUCUACUGCGUUACCUAA, the “pre-steady-state target cleavage rate” value was 0.593 ± 0.069. In the case of CUUAAGGACGGAUCUACUGGGUUACCUAA, the “pre-steady-state target cleavage rate” value is reported as 0.0543 ± 0.039. In the case of CUUAUCCUCUCGAUCAACUGGGUUACCUAA, the “pre-steady-state target cleavage rate” value is reported as 0.508 ± 0.033. For GAAUUCCUCUGGAUCUACUGGGUUUGGUAA, the “pre-steady-state target cleavage rate” value was 0.244 ± 0.061. CGAUUCCUCUGGAUCUACUGGGUUACCUAA was tested, and the “pre-steady-state target cleavage rate” value was 0.329 ± 0.048. In the case of GAAUUCCUCUGGAACUACUGGGUUACCAAA, the “pre-steady-state target cleavage rate” value is reported as 0.233 ± 0.056. In the case of CUAUUCCACUGGAUCUACUGGGUUAGCUAA, the “pre-steady-state target cleavage rate” value is reported as 0.16 ± 0.04. In the case of CAAUUCCUCUGGAUUUACUGGGUUACCUAA, the “pre-steady-state target cleavage rate” value is reported as 0.681 ± 0.062. For GAAUACCUCUGGAUGUACUGGGUUACCUAA, the “pre-steady-state target cleavage rate” value was 0.251 ± 0.044. In the case of GAAUUCCUCACGAUCUACUGGGUUACCUAA, the “pre-steady-state target cleavage rate” value is reported as 0.697 ± 0.051. With CUUUUCCUCUGGAUCUACUGAGUUACCUAA the “pre-steady-state target cleavage rate” value was 0.727 ± 0.048. CUUAAGGUCUGGAUCUACUGGGUUACAUAA was tested, and the “pre-steady-state target cleavage rate” value was 0.606 ± 0.054. With CUUAAGGUCUGGAUCUCCUGGGUUACCUAA the “pre-steady-state target cleavage rate” value was 0.0565 ± 0.013. With CAAAUCCUCAGGAUCUACUGGGUUACCUAA the “pre-steady-state target cleavage rate” value was 0.754 ± 0.059. GAAUUCCUCUGGAUAUACUGGGUUACCUAA was tested, and the “pre-steady-state target cleavage rate” value was 0.551 ± 0.038.

Reference: the supplement of paper PMC10338343
